Results taken from PubChem BioAssay (NCI).
About 79,000 compounds went through this panel and 15% of them were active in at least one assay; those are over-represented in the sample as a whole. Calls of active or inactive are those of the source. Rule as the data show it: active = growth inhibition above about 70%; inactive = the rest.

Assay: NCI Yeast Anticancer Drug Screen. Data for the rad50 strain (AID 155);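 also: 0% = growth of vehicle-only cultures of the same strain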
Conditions: S. cerevisiae rad50 strain growth inhibition; at 50.0 µM; active compounds read high
Procedure: Growth inhibition of yeast strains with defined genetic alterations is measured as a screen for potential anti-cancer activity. Selected strains with alterations in DNA damage repair or cell cycle control were exposed to compounds and growth inhibition was measured relative to vehicle treated controls. The strain used in this assay is rad50

SMILES	growth inhibition
O=S(=O)(CC(Br)c1ccccc1)c1ccccc1 (stereo not given)	44.7% (inactive)
CN1C(=O)C(n2[nH]c(=O)n(-c3ccccc3)c2=O)C(=O)N(C)C1=O	11.8% (inactive)
O=C1NC(c2ccccc2)(c2ccccc2)C(=O)N1CCCCCCN1C(=O)NC(c2ccccc2)(c2ccccc2)C1=O	8.35% (inactive)
C=CCNC(=O)N(CCCC(NC(C)=O)C(=O)NCc1ccccc1)Cc1ccccc1 (stereo not given)	2.5% (inactive)
COc1cc(O)c2c(c1)C(=O)c1cc3c(c(O)c1C2=O)C(O)C(OC)C(C)(O)C3O (stereo not given)	72.5% (active)
CCOC(=O)c1cc(=O)[nH]c(N)n1	-6.4% (inactive)
O=C1OCC(O)=C1C(c1ccc(Cl)cc1)c1cc2c(cc1O)OCO2 (stereo not given)	-19.9% (inactive)
CN(C)C(=O)c1cccc(C2CCCCC2)c1O	-10.8% (inactive)
C=CCNC(=S)NNC(=S)NCC=C	9.55% (inactive)
CC(C)CNC(=S)N/N=C/C=C/c1ccc([N+](=O)[O-])cc1	4.2% (inactive)
C=C(CC(=O)OCC)C(=O)OCC	15.4% (inactive)
CC/C(=N/NC(=O)c1ccccc1)c1ccccc1	-18.9% (inactive)
CC1=CC(=O)/C(=C/N2C(=O)CNC2=S)C(=O)O1	-49.1% (inactive)
COc1ccc2[nH]c3c4c(cc(-c5ccccc5)c3c2c1)C(=O)N(c1ccccc1)C4=O	-11.1% (inactive)
COc1cc(C)oc(=O)c1	-6.1% (inactive)
Nc1ccc(NC(=S)Nc2ccccc2)cc1	-2.35% (inactive)
CC(=O)Nc1ccc(Cc2ccc(Cl)cc2)cc1	5.6% (inactive)
C[Si](C)(C)N1CCCC1	-22.1% (inactive)
COC(=O)c1ccccc1/C=C1\Cc2ccc3c(c2C1=O)CCCC3	-30.9% (inactive)
COc1ccc2cc3n(cc-2c1=O)CCc1cc2c(cc1-3)OCO2	-8.65% (inactive)

SMILES	growth inhibition
CC(C)c1ccc(OC(=N)c2ccccc2)cc1	1.5% (inactive)
CCCCN(CCCC)CC(O)c1cc(-c2ccc(C(F)(F)F)cc2)nc(-c2ccc(C(F)(F)F)cc2)c1 (stereo not given)	25% (inactive)
CC/C(=N\NS(=O)(=O)c1ccc(C)cc1)c1ccc(Br)cc1	27.4% (inactive)
O=C(Oc1ccc(OC(=O)c2ccccc2)c(C2CCCCCC2)c1)c1ccccc1	32.9% (inactive)
O=C(NNC(=O)c1ccccc1Br)c1ccccc1Br	-18.9% (inactive)
COc1ccc(/C=C2\N=C(c3ccc(N)cc3)OC2=O)cc1OC	10.1% (inactive)
CCOC(C)OCCCI (stereo not given)	-25.8% (inactive)
O=C1/C(=C/c2ccc(F)cc2)CC/C1=C\c1ccc(F)cc1	-10.5% (inactive)
CCCCCC/C=C\CCCCCCCCCc1cccc(OC)c1O	18.4% (inactive)
c1cc(CCc2ccncc2)ccn1	21.9% (inactive)
CCOP(C)(=O)C(Cc1c[nH]c2ccccc12)C(=O)O (stereo not given)	-20.7% (inactive)
CCC(=O)Nc1ccc(C)cc1C	23.7% (inactive)
C1COC(C2=NCCO2)=N1	-12.5% (inactive)
Cc1oc2ccccc2c(=O)c1Cn1cnc2ccc([N+](=O)[O-])cc21	-0.45% (inactive)
CC(=O)c1ccc(O)c(CN(C2CCCCC2)C2CCCCC2)c1O	-2.9% (inactive)
CCNC(=O)C1CC2C=CC1C2 (stereo not given)	-1.25% (inactive)
CC(=O)c1ccccc1NC(=O)C(=O)C(C(=O)c1ccc2ccccc2c1)C1OC(=O)c2ccccc21 (stereo not given)	-3.15% (inactive)
CN(CCC(=O)O)S(=O)(=O)c1ccccc1	-13.1% (inactive)
CC(=O)OCC1C(=O)OCC1C(=O)N1Cc2cc3ccccc3nc2C1 (stereo not given)	-10.6% (inactive)
O=c1c2ccccc2c2nccn2c2ccccc12	13.8% (inactive)
